{
  "source": "PubChem BioAssay (NCI)",
  "note": "The panel holds about 83,000 compounds, 20% with a hit somewhere; the sample as a whole holds those more often.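 How to read the values: 0–100, growth inhibition (40 = 60% inhibited); 0, no net growth; -100 to 0, cell death (-40 = 40% of starting cells died; -100 = all dead).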 A number with no mark means an inactive call. The source made the active and inactive calls.",
  "data": [
    {"tested_on": "CAKI-1 renal", "test": "NCI-60 one-dose screen, 48 h (100 = growth as untreated, 0 = no growth, -100 = all killed)", "settings": "10 µM unless noted", "procedure": "Growth inhibition of the CAKI-1 human tumor cell line is measured as a screen for anti-cancer activity. Cells are grown in 96 well plates and exposed to the test compound for 48 hours. Compounds are tested at a single concentration, which is 10^-5 M for most compounds. The reported endpoint is percent growth (GI% or GIPRCNT), where numbers from 0 - 100% represent growth inhibition, and numbers from -100% - 0 represent cell death. For example, a value of 40 represents 60% growth inhibition. A value of 0 means no net growth occurred over the course of the experiment. A value of -40 indicates 40% of cells at the beginning of the experiment died by the end of the experiment. A value of -100 means all cells are dead at the end of the experiment.\nNCI-60 Human Tumor Cell Lines Screen was performed using the standard one-dose NCI protocol, which is described in more detail at https://dtp.cancer.gov/discovery_development/nci-60/default.htm.\nCompounds with GIPRCNT values below 10 were considered active. Activity score was based on GIPRCNT using the following formula: […]\nScore is 0 for GIPRCNT values of 100 or above, 50 for GIPRCNT values of 0, and 100 for GIPRCNT values of -100.", "values": [
      {"compound": "CC(=O)NCCN", "growth": "84.7%"},
      {"compound": "CC(O)c1cc[cH-]c1.[Fe+2].c1cc[cH-]c1", "note": "(stereo not given)", "growth": "88%"},
      {"compound": "COc1ccc2cnc(N)c(C#Cc3cc(C(=O)Nc4ccc(CN5CCN(C)CC5)c(C(F)(F)F)c4)cnc3C)c2c1", "growth": "33.9%"},
      {"compound": "COc1ccc(OC)c(Cn2cc3c(c2)-c2oncc2CC3)c1", "growth": "12.5%"},
      {"compound": "C[C@]12CC[C@H]3[C@@H](CC[C@H]4C[C@@H](O)CC[C@@]43C)[C@@H]1CC(=O)C2", "growth": "87.6%"},
      {"compound": "Cc1ccc2c(c1)C(=O)CCS2", "growth": "99%"},
      {"compound": "O=C(CN1CCN(c2cccc(Cl)c2)CC1)N1CCN(c2nnc(-c3ccc(Cl)cc3)c(-c3ccc(Cl)cc3)n2)CC1", "growth": "105%"},
      {"compound": "CN1C(=O)C(=Cc2coc3ccc(Br)cc3c2=O)C(=O)N(C)C1=O", "growth": "101%"},
      {"compound": "CSC1=Nc2c(c(C)c(-c3ccccc3)n2CCCCl)C2=NC(=O)CN12", "growth": "57.7%"},
      {"compound": "O=C1C(Cl)=C(SC2=NCCN2)C(=O)c2ccccc21", "growth": "93.9%"},
      {"compound": "N=C(N)c1ccc(-c2ccc(-c3cc(Cl)cc(Cl)c3)s2)cc1", "growth": "-90.2% (active)"},
      {"compound": "O=C(/C=C/c1cccc(O)c1)c1cccc(-n2cc(-c3ccc(Cl)cc3)[nH]c2=O)c1", "growth": "-53.9% (active)"},
      {"compound": "O=C(Nc1ccc(-n2cc(-c3ccncc3)c(-c3ccc(Cl)c(O)c3)n2)cc1)Nc1cc(C(F)(F)F)cc(C(F)(F)F)c1", "growth": "8.54% (active)"},
      {"compound": "Nc1cc(N)c2nc(-c3ccccc3)c(NCCc3ccc(Cl)c(Cl)c3)nc2c1", "growth": "-92.4% (active)"},
      {"compound": "COC(=O)/C=C/c1cc(O)c2oc(-c3ccc(O)c(O)c3)c(C(=O)OC)c2c1", "growth": "19.9%"},
      {"compound": "COc1ccc2cc(C(C)C(=O)Nc3ccc(S(=O)(=O)Nc4cc(C)on4)cc3)ccc2c1", "note": "(stereo not given)", "growth": "86.4%"},
      {"compound": "COC(=O)c1ccc2[nH]c(O)c(C(=Nc3ccc(N(C)C(=O)CN4CCN(C)CC4)cc3)c3ccc([N+](=O)[O-])cc3)c2c1", "growth": "19%"},
      {"compound": "COC(=O)Nc1nc2ccc(C(=O)c3ccccc3N(C)C3COC3)cc2[nH]1", "growth": "45.2%"},
      {"compound": "Cn1c2ccccc2c2ccccc21", "growth": "101%"},
      {"compound": "O=P(OCCCl)(OCCCl)C(O)c1ccccc1Cl", "note": "(stereo not given)", "growth": "76.4%"},
      {"compound": "CCOC(=O)C1=C(C(F)(F)F)NC(=S)NC1CN1C(=O)c2ccccc2C1=O", "note": "(stereo not given)", "growth": "88.3%"},
      {"compound": "COC(=O)c1ccc(C(=Nc2ccc(N(C)C(=O)CN3CCN(C)CC3)cc2)c2c(O)[nH]c3ccc(C(=O)OC)cc23)cc1", "growth": "11.9%"},
      {"compound": "COc1ccccc1C(=O)Nc1cccc(-c2cc(=O)c3c(OC)c(OC)c(OC)cc3o2)c1", "growth": "65.1%"},
      {"compound": "COc1cc(-c2nn(-c3ccc(NC(=O)c4ccc(Cl)c(Cl)c4)cc3)cc2-c2ccncc2)ccc1Cl", "growth": "44.4%"},
      {"compound": "Cc1sc(NC(=O)c2ccc(C(C)(C)C)cc2)c(C(=O)O)c1C", "growth": "41.9%"},
      {"compound": "CC1=C[C@@H]2c3c(c(O)c(O)c4oc5cc(O)cc(O)c5c(=O)c34)[C@@H](c3cc(O)c(O)c4oc5cc(O)cc(O)c5c(=O)c34)[C@@H]2C(C)(C)C1", "growth": "19.8%"},
      {"compound": "COc1ccc(C2C3(C#N)C(N)=NC(=C(C#N)C#N)C23C#N)cc1OC", "note": "(stereo not given)", "growth": "86.9%"},
      {"compound": "CC1(C)CC(=O)C2=C(C1)Oc1nc(N)c(C#N)c(N)c1C2c1ccc(F)cc1", "note": "(stereo not given)", "growth": "92.3%"},
      {"compound": "CCOC(=O)C(C)C(C)(O)c1ccccc1", "note": "(stereo not given)", "growth": "109%"},
      {"compound": "CC(C)C(=O)c1ccc(Cl)s1", "growth": "107%"},
      {"compound": "CCOC(=O)NNc1[nH]c(-c2ccc(OC)cc2)cc1C#N", "growth": "121%"},
      {"compound": "COc1ccc(-n2nnnc2-c2cn[nH]c2C(F)(F)F)cc1", "growth": "92.5%"},
      {"compound": "c1cc(C2CCCCC2)ccc1OCCCCCCN1CCNCC1", "growth": "55.7%"},
      {"compound": "CCC(C)(C)c1ccc(OCCCCCCN2CCN(c3ccc(C)c(Cl)c3)CC2)cc1", "growth": "77.7%"},
      {"compound": "CCCCCCCCC(=O)Nc1ccc(O)cc1", "growth": "93.9%"},
      {"compound": "CC1Cc2cc(F)ccc2-n2cccc21", "note": "(stereo not given)", "growth": "101%"},
      {"compound": "O=C(N/N=C\\c1ccc(Cl)cc1)C(=O)N/N=C\\c1ccc(Cl)cc1", "growth": "94.6%"},
      {"compound": "COc1ccc2cn3c4ccc(O)cc4[nH]c(=O)c3c2c1", "growth": "16.9%"},
      {"compound": "COc1ccc(-c2nnc(SCC(=O)Nc3ccc(C(=O)/C=C/c4cc(OC)c(OC)c(OC)c4)cc3)n2-c2ccccc2)cc1OC", "growth": "1.67% [100 µM] (active)"},
      {"compound": "O=C(NC1CCN(Cc2ccccc2)CC1)c1cc(-c2cccnc2)nc2ccc(Cl)cc12", "growth": "82.6%"}
    ]}
  ]
}
